# From PubChem BioAssay (Tox21)
# Several values for one entry are separate records, joined by “and”; a condition that tells them apart may be missing. Equal entries are not always repeated. Inconclusive results are not listed. Entries that show only a call come without a potency. Activity calls are given as the source filed them. Unless noted, calls follow the shape of the dose curve; as a rule, active = well fitted curve in the direction sought with a large enough effect in the repeat runs; inconclusive = weak or mixed curves; inactive = no such curve, though single readings can be large; an effect the other way counts as inactive or inconclusive.
# Experiments:
# [1] = qHTS assay to identify small molecule agonists of the NFkB signaling pathway - cell viability counter screen (AID 1159515; calls by dose curve; also: nearly all actives have a fitted effect of over 55% in size; also: potency is read from the fitted curve at half-maximal effect)
# How it was run: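 Using the same wells as the NFkB reporter read, ME-180 NFkB-bla cells given compounds for 5 hr were assessed for viability via CellTiter-Glo, with luminescence taken after a 30 min room-temperature incubation.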
# [2] = qHTS assay to identify small molecule agonists of the endoplasmic reticulum stress response signaling pathway - cell viability counter screen (AID 1159517; calls by dose curve; also: nearly all actives have a fitted effect of over 50% in size; also: potency is read from the fitted curve at half-maximal effect)
# How it was run: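 CellTiter-Glo was added to wells already read for beta-lactamase FRET, and luminescence was recorded 30 min later. Cells: ESRE-bla HeLa, 1,500 per well, compound exposure 5 hr at 37 C.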
# [3] = qHTS assay to identify small molecule antagonists of the retinoid-related orphan receptor gamma (ROR-gamma) signaling pathway - cell viability counter screen (AID 1159520); also: nearly all actives have a fitted effect of over 50% in size; also: potency is read from the fitted curve at half-maximal effect
# How it was run: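 Tet-on ROR gamma CHO cells (1,000/well) were plated 4 hr, given compounds in DMSO for 2 hr at 37 C, then induced with 1 uM final doxycycline for 16 hr. Viability was read as ATP by CellTiter-Glo luminescence after 30 min.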
# [4] = qHTS assay to identify small molecule agonists of the AP-1 signaling pathway - cell viability counter screen (AID 1159525; calls by dose curve; also: nearly all actives have a fitted effect of over 55% in size; also: potency is read from the fitted curve at half-maximal effect)
# How it was run: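 ME-180 AP-1-bla, 2500 cells/well, Opti-MEM + 0.5% dialyzed FBS; overnight 37 °C; cpd 15-pt titration, 5 h 37 °C; CellTiter-Glo 30 min RT; luminescence read; normalised to TOAB and DMSO controls.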
# [5] = qHTS assay to identify small molecule agonists of the RXR signaling pathway - cell viability counter screen (AID 1159529); also: nearly all actives have a fitted effect of over 50% in size; also: potency is read from the fitted curve at half-maximal effect
# How it was run: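 RXR-alpha-UAS-bla HEK 293T cells in medium with 2% charcoal-stripped FBS were preincubated 5 hr, then exposed to compounds for 16 hr at 37 C. Viability was read as CellTiter-Glo luminescence after 30 min at room temperature.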
# [6] = qHTS assay to identify small molecule antagonists of the retinoid acid receptor (RAR) signaling pathway - cell viability counter screen (AID 1159551); also: nearly all actives have a fitted effect of over 35% in size; also: potency is read from the fitted curve at half-maximal effect
# How it was run: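 Retinol-stimulated (1 uM final) C3RL4 cells, compound 6 h, 37 C; readout CellTiter-Glo luminescence (ATP) after 30 min RT incubation.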
# [7] = qHTS assay to identify small molecule agonists of the retinoic acid receptor (RAR) signaling pathway (AID 1159553); also: potency is read from the fitted curve at half-maximal effect
# How it was run: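 Reporter readout comes from luciferase under RARE control in C3RL4 cells; compound exposure lasts 6 hr at 37 C in 5% CO2, and luminescence is recorded following a 30 min room-temperature incubation with reagent.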
# [8] = qHTS assay to identify small molecule antagonists of the estrogen related receptor (ERR) signaling pathway from Tox21 library - cell viability counter screen (AID 1224834); also: nearly all actives have a fitted effect of over 30% in size; also: potency is read from the fitted curve at half-maximal effect
# How it was run: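 After 17.5 h of compound exposure at 37 C, ERR cells are incubated with CellTiter-Fluor for 30 min and fluorescence intensity serves as the viability measure.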
# [9] = qHTS assay to identify small molecule antagonists of the vitamin D receptor (VDR) signaling pathway - cell viability counter screen (AID 743225); also: nearly all actives have a fitted effect of over 50% in size; also: potency is read from the fitted curve at half-maximal effect
# How it was run: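 VDR-bla HEK 293T cells, 4 h pre-incubation at 37C, then compound plus 1-alpha,25-dihydroxyvitamin D3 (3 nM final) for 16 h. After the beta-lactamase FRET read, CellTiter-Glo was added to the same wells; luminescence after 30 min at room temperature.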
# [10] = qHTS assay to identify small molecule antagonists of the retinoic acid receptor (RAR) signaling pathway (AID 1159552; also: nearly all actives have a fitted effect of over 50% in size; also: potency is read from the fitted curve at half-maximal effect)
# How it was run: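 RARE-luc C3RL4 cells; cpds + 1 uM (final) retinol, 6 hr, 37 C/5% CO2; luciferase reagent, 30 min RT, luminescence readout. Inhibitors of retinol-driven signal scored.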
# [11] = qHTS assay to identify small molecule agonists of the AP-1 signaling pathway (AID 1159526; calls by dose curve)
# [12] = molecular target: Retinoic acid receptor RXR-alpha (Homo sapiens) (UniProt P19793); experiment: qHTS assay to identify small molecule agonists of the RXR signaling pathway (AID 1159527; calls by dose curve; also: nearly all actives have a fitted effect of over 35% in size; also: potency is read from the fitted curve at half-maximal effect)
# Sequence of Retinoic acid receptor RXR-alpha (Homo sapiens) (P19793 whole entry, looked up): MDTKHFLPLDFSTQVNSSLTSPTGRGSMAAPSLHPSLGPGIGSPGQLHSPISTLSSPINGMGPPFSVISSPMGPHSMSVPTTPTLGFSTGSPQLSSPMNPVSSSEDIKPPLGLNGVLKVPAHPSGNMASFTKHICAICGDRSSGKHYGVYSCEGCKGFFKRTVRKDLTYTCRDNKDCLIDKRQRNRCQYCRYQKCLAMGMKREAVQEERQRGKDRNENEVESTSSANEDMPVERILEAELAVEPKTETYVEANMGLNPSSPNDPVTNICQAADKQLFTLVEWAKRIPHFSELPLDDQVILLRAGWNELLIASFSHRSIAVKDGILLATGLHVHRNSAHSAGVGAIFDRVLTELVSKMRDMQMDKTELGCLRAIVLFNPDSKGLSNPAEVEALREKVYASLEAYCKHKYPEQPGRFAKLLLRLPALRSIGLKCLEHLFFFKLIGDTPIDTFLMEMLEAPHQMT
# How it was run: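 GeneBLAzer RXR-alpha-UAS-bla HEK 293T cells in medium with 2% charcoal-stripped FBS, pre-incubated 5 hr at 37 C, then exposed to compounds 16 hr. Beta-lactamase reporter read by FRET substrate, 2 hr room temperature, 460/530 nm emission.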
# [13] = qHTS assay to identify small molecule antagonists of the estrogen related receptor (ERR) signaling pathway - cell viability counter screen (AID 1224818); also: potency is read from the fitted curve at half-maximal effect
# How it was run: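 After a 6 h pre-incubation, ERR cells were dosed by pin tool with compounds, positive/negative controls or DMSO alone. Following 17.5 h at 37 C and 30 min with CellTiter-Fluor, fluorescence was recorded.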
# [14] = qHTS assay to identify small molecule antagonists of the estrogen related receptor (ERR) signaling pathway (AID 1224819)
# How it was run: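 Luminescence readout (One-Glo, 30 min, RT) of ERR cell line after 18 h compound exposure at 37 C; cells seeded 2,000/well, pre-incubated 6 h, compounds pinned from DMSO stocks.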
# [15] = qHTS assay to identify small molecule agonists of the estrogen related receptor (ERR) signaling pathway (AID 1224820)
# How it was run: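 ERR reporter cell line (from NTP), 2,000 cells/well, incubated 6 h before compound addition, then 18 h at 37 C. Luminescence measured 30 min after One-Glo reagent at room temperature.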
# [16] = test system: estrogen-related receptor alpha (ERRalpha) with PGC-1alpha coactivator, human; experiment: qHTS assay to identify small molecule antagonists of the estrogen related receptor signaling pathway with the pleiotropic PPARgamma coactivator (PGC) (AID 1224821; calls by dose curve)
# How it was run: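 PGC/ERR reporter cell line, plated 6 h before compound addition, then exposed 18 h at 37 °C. Luciferase activity read by luminescence 30 min after One-Glo addition; decrease indicates antagonism.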
# [17] = qHTS assay to identify small molecule antagonists of the estrogen related receptor signaling pathway with the pleiotropic PPARgamma coactivator (PGC) cell viability counter screen (AID 1224822; also: potency is read from the fitted curve at half-maximal effect)
# How it was run: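 PGC/ERR cells were plated at 2,000 per well and allowed 6 h to settle before compound addition. Following 17.5 h at 37 C, CellTiter-Fluor reagent was added and fluorescence was read 30 min later.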
# [18] = qHTS assay to identify small molecule agonists of the estrogen related receptor signaling pathway with the pleiotropic PPARgamma coactivator (PGC) (AID 1224823)
# How it was run: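 PGC/ERR reporter cells seeded 6 h, then exposed to compounds (23 nL in DMSO) for 18 h at 37 C. One-Glo luciferase luminescence read after 30 min at room temperature.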
smiles,measurement,setting,value
Cc1onc(-c2c(Cl)cccc2Cl)c1C(=O)N[C@@H]1C(=O)N2[C@@H]1SC(C)(C)[C@@H]2C(=O)O,Potency,[1],inactive
same,Potency,[2],inactive
same,Potency,[3],inactive
same,Potency,[4],inactive
same,Potency,[5],inactive
same,Potency,[6],inactive
same,Potency,[7],inactive
same,Potency,[8],inactive
Cn1cc(C(=O)[C@@H]2CCc3nc[nH]c3C2)c2ccccc21,Potency,[9],inactive
same,Potency,[1],inactive
same,Potency,[2],inactive
same,Potency,[3],inactive
same,Potency,[4],inactive
same,Potency,[6],inactive
same,Potency,[10],inactive
same,Potency,[7],inactive
same,Potency,[8],inactive
NNc1nc(-c2ccc(N)cc2)cs1,Potency,[9],inactive
same,Potency,[1],inactive
same,Potency,[2],inactive
same,Potency,[3],inactive
same,Potency,[4],inactive
same,Potency,[5],inactive
same,Potency,[8],54.5 µM (active)
CC(C)OC(=O)c1cc2c(OCC(O)CNC(C)(C)C)cccc2[nH]1 (configuration not stated),Potency,[1],inactive
same,Potency,[2],inactive
same,Potency,[3],inactive
same,Potency,[4],inactive
same,Potency,[11],inactive
same,Potency,[5],inactive
same,Potency,[6],inactive
same,Potency,[10],inactive
same,Potency,[7],inactive
same,Potency,[8],inactive
CS(=O)(=O)CCNCc1ccc(-c2ccc3ncnc(Nc4ccc(OCc5cccc(F)c5)c(Cl)c4)c3c2)o1,Potency,[9],21.3 µM (active)
same,Potency,[1],16.9 µM (active)
same,Potency,[2],15.1 µM (active)
same,Potency,[3],29.8 µM (active)
same,Potency,[4],21.3 µM (active)
same,Potency,[5],16.9 µM (active)
same,Potency,[6],inactive
same,Potency,[7],inactive
same,Potency,[8],6.68 µM (active)
Nc1c(Cl)cc(Cl)cc1Cl,Potency,[9],inactive
same,Potency,[1],inactive
same,Potency,[2],inactive
same,Potency,[3],inactive
same,Potency,[4],inactive
same,Potency,[11],inactive
same,Potency,[12],12.1 µM (active)
same,Potency,[5],inactive
same,Potency,[6],inactive
same,Potency,[10],inactive
same,Potency,[7],inactive
same,Potency,[8],inactive
CC(C)(C)c1ccc(C(=O)O)cc1,Potency,[9],inactive
same,Potency,[1],inactive
same,Potency,[2],inactive
same,Potency,[3],inactive
same,Potency,[4],inactive
same,Potency,[11],inactive
same,Potency,[12],inactive
same,Potency,[5],inactive
same,Potency,[6],inactive
same,Potency,[10],inactive
same,Potency,[7],inactive
Nc1ccc2cc(S(=O)(=O)O)cc(O)c2c1N=Nc1ccccc1C(F)(F)F,Potency,[1],inactive
same,Potency,[2],inactive
same,Potency,[3],inactive
same,Potency,[4],inactive
same,Potency,[11],inactive
same,Potency,[5],inactive
same,Potency,[10],inactive
same,Potency,[7],inactive
Cc1c(C)c2c(c(C)c1O)CCC(C)(COc1ccc(CC3SC(=O)NC3=O)cc1)O2 (configuration not stated),Potency,[1],inactive
same,Potency,[2],inactive
same,Potency,[3],inactive
same,Potency,[4],inactive
same,Potency,[11],inactive
same,Potency,[5],inactive
same,Potency,[6],inactive
same,Potency,[8],inactive
CC(C)(C)C(=O)OCOC(=O)[C@@H]1N2C(=O)[C@@H](NC(=O)[C@H](N)c3ccccc3)[C@H]2SC1(C)C,Potency,[9],inactive
same,Potency,[1],inactive
same,Potency,[2],inactive
same,Potency,[3],inactive
same,Potency,[4],inactive
same,Potency,[12],inactive
same,Potency,[6],inactive
same,Potency,[7],inactive
same,Potency,[8],inactive
CCCCCCCCCCn1cc[n+](CCCCCCCCCC)c1C,Potency,[9],6.93 µM (active)
same,Potency,[1],55 µM (active)
same,Potency,[2],34.7 µM (active)
same,Potency,[3],19.4 µM (active)
same,Potency,[4],39 µM (active)
same,Potency,[5],6.93 µM (active)
same,Potency,[6],61.2 µM (active)
same,Potency,[10],24.4 µM (active)
O=[N+]([O-])c1cc([N+](=O)[O-])c2ccc(S(=O)(=O)O)cc2c1O,Potency,[9],inactive
same,Potency,[1],inactive
same,Potency,[2],inactive
same,Potency,[3],inactive
same,Potency,[4],inactive
same,Potency,[5],inactive
same,Potency,[6],inactive
same,Potency,[8],12.1 µM (active)
CC(C)(C)CC(C)(C)c1ccc(OCCOCC[N+](C)(C)Cc2ccccc2)cc1,Potency,[1],24.5 µM (active)
same,Potency,[2],21.9 µM (active)
same,Potency,[3],54.4 µM (active)
same,Potency,[4],24.5 µM (active)
same,Potency,[5],6.91 µM (active) and 4.77 µM (active)
same,Potency,[6],61.1 µM (active)
same,Potency,[10],43.2 µM (active) and 29.8 µM (active)
same,Potency,[8],48.5 µM (active) and 13.3 µM (active)
CCc1oc2ccccc2c1C(=O)c1cc(Br)c(O)c(Br)c1,Potency,[1],inactive
same,Potency,[2],inactive
same,Potency,[3],inactive
same,Potency,[4],inactive
same,Potency,[6],inactive
same,Potency,[10],inactive
same,Potency,[7],inactive
CC/C(=C(\c1ccc(O)cc1)c1ccc(OCCN(C)C)cc1)c1ccccc1,Potency,[1],49.1 µM (active)
same,Potency,[2],61.8 µM (active)
same,Potency,[3],34.4 µM (active)
same,Potency,[4],27.6 µM (active)
same,Potency,[5],21.9 µM (active)
same,Potency,[10],68.7 µM (active)
same,Potency,[8],68.7 µM (active)
Clc1ccc2n[nH]nc2c1,Potency,[9],inactive
same,Potency,[1],inactive
same,Potency,[2],inactive
same,Potency,[3],inactive
same,Potency,[4],inactive
same,Potency,[5],inactive
same,Potency,[6],inactive
NC(=O)NS(=O)(=O)c1ccc(N)cc1,Potency,[9],inactive
same,Potency,[1],inactive
same,Potency,[2],inactive
same,Potency,[3],inactive
same,Potency,[4],inactive
same,Potency,[11],inactive
same,Potency,[12],inactive
same,Potency,[5],inactive
same,Potency,[6],inactive
same,Potency,[10],inactive
same,Potency,[7],inactive
CN(C)CCCOC1(Cc2ccccc2)CCCCCC1,Potency,[1],inactive
same,Potency,[2],inactive
same,Potency,[3],inactive
same,Potency,[4],inactive
same,Potency,[6],inactive
same,Potency,[10],inactive
same,Potency,[7],inactive
C[n+]1cc2c3c(ccc2c2ccc4cc5c(cc4c21)OCO5)OCO3,Potency,[1],1.17 µM (active)
same,Potency,[2],1.31 µM (active)
same,Potency,[3],1.64 µM (active)
same,Potency,[4],2.08 µM (active)
same,Potency,[5],1.47 µM (active)
same,Potency,[6],3.66 µM (active)
same,Potency,[10],1.83 µM (active)
same,Potency,[13],2.87 µM (active)
same,Potency,[14],3.1 µM (active)
same,outcome,[15],inactive
same,Potency,[16],2.28 µM (active)
same,Potency,[17],0.944 µM (active)
same,outcome,[18],inactive
same,Potency,[8],2.91 µM (active)
CCOC(=O)/C=C(C)/C=C/C=C(C)/C=C/c1c(C)cc(OC)c(C)c1C,Potency,[9],inactive
same,Potency,[1],inactive
same,Potency,[2],inactive
same,Potency,[3],inactive
same,Potency,[4],inactive
same,Potency,[11],inactive
same,Potency,[5],inactive
same,Potency,[6],inactive
same,Potency,[10],inactive
same,Potency,[7],0.531 µM (active)
same,Potency,[8],inactive
COc1ccc(-c2ccc3cc(C(=O)O)ccc3c2)cc1C12CC3CC(CC(C3)C1)C2,Potency,[9],inactive
same,Potency,[1],21.3 µM (active)
same,Potency,[2],10.7 µM (active)
same,Potency,[3],29.8 µM (active)
same,Potency,[4],inactive
same,Potency,[11],inactive
same,Potency,[12],inactive
same,Potency,[6],inactive
same,Potency,[10],inactive
same,Potency,[7],0.0298 µM (active)
CC(C)=CCOc1ccc(/C=C/C(=O)c2ccc(OCC=C(C)C)cc2OCC(=O)O)cc1,Potency,[1],inactive
same,Potency,[2],inactive
same,Potency,[3],inactive
same,Potency,[4],inactive
same,Potency,[6],inactive
same,Potency,[10],inactive
same,Potency,[7],inactive
same,Potency,[8],inactive
